Screening data as filed in PubChem.
Sampled rows, rich in hits. Any-hit rate of the full collection: about 4.1%.
hgDAF12 agonist – H. glycines DAF-12 receptor agonists, primary screen, cell-based, luminescence, HEK293, GAL4 fusion, UAS-luciferase. Nuclear hormone receptor DAF-12 (Heterodera glycines), GAL4 fusion. HEK293 GAL4-hgDAF12 UAS-luciferase reporter, agonist luminescence; normalized to butyrate control. activation, % at 6.8 µM. 1.8% of 370,000 active. AID 687014, 2013;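 active = activation above a cutoff set at the mean of all screened compounds plus 3 SD, cut at about 10% in these data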;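 note: 0% = DMSO wells and 100% = sodium butyrate wells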
DAX1 inh-1 – DAX1 (NR0B1) inhibitors, primary screen, cell-based, HEK293, Gal4-DAX1, luciferase luminescence; Nuclear receptor subfamily 0 group B member 1 (Homo sapiens), P51843; inhibition, % at 6.75 µM; 0.99% of 340,000 active; HEK293 Gal4-DAX1 luciferase reporter;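 active = inhibition above the mean over all tested compounds plus 3 SD, cut at about 4.2% in these data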;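 note: 0% = DAX1-transfected cells with DMSO and 100% = empty-vector control cells with DMSO; inhibition shows as a rise in luminescence from relieved DAX1 repression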
Target sequence (P51843 207-470 limits assumed): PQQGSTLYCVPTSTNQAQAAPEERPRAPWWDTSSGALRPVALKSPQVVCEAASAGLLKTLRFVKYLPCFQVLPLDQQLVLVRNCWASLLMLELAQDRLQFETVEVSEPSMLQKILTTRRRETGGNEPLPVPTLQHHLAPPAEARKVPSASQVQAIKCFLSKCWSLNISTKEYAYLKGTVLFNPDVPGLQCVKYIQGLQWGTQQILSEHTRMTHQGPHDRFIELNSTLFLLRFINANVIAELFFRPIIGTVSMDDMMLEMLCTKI
hcDAF12 agonist – H. contortus DAF-12 nuclear receptor activators, primary screen, cell-based, luminescence, HEK293, lit1-tk-luc reporter; HEK293 hcDAF-12 lit1-tk-luc reporter; 0% DMSO, 100% Δ7-dafachronic acid; activation, % at 6.8 µM; 1.4% of 370,000 active;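 active = activation above the mean of all tested compounds plus 3 SD, cut at about 5.5% in these data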;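 note: 100% = response to 3 µM Δ7-dafachronic acid high control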
ssDAF-12 act – S. stercoralis DAF-12 nuclear receptor activators, primary screen, cell-based, luminescence, HEK293, GRIP1 co-expression, lit1-tk-luc. HEK293 ssDAF-12/GRIP1 lit1-tk-luc reporter; % of 3 µM dafachronic acid response. activation, % at 6.8 µM. 1% of 370,000 active;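 active = activation above the mean over all tested compounds plus 3 SD, cut at about 0.9% in these data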;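 note: 0% = DMSO-only wells and 100% = 3 µM delta7-dafachronic acid wells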
DAX1 inh-2 – DAX1 (NR0B1) inhibitors on StAR promoter, primary screen, cell-based, luminescence, SF-1 (NR5A1), full-length DAX-1. 1.1% of 370,000 active. AID 652010, 2013. HEK293T StAR-luciferase reporter, SF-1/DAX-1 repression relief. inhibition, % at 6.8 µM;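 active = inhibition above the mean over all tested compounds plus 3 SD, cut at about 3.6% in these data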;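 note: 0% = DAX-1 cells with DMSO and 100% = cells lacking DAX-1 with DMSO; higher inhibition means more luminescence from relief of DAX-1 repression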
* marks the source's active call; other numbers are inactive results; x = no result given.

SMILES	hgDAF12 agonist	DAX1 inh-1	hcDAF12 agonist	ssDAF-12 act	DAX1 inh-2
O=C(Nc1ccc(C2SCCS2)cc1)c1ccccc1	11*	x	4	1.6*	2
c1ccc(-c2nc3c4ccccc4ccn3c2CN2CCCCC2)cc1	4	1	3	0	0
O=C(C[n+]1cc(Br)cc2ccccc21)c1ccccc1	1	0	3	0	0
Cc1ccc(NC(=O)c2ccc(Cl)c(S(=O)(=O)NCc3ccco3)c2)c(O)c1	4	2	5	1	3.9*
Cc1ccccc1NC(=O)C(=O)NCCCN1CCCC1=O	0	1	3	0	3.7*
COc1ccc2oc(=Nc3cccc(F)c3)c(C(N)=O)cc2c1	10	0	2	-1	1
Cc1ccc(C(=O)Nc2ccc3cn[nH]c3c2)cc1S(=O)(=O)N1CCCCC1	6	0	6.1*	0	0
CC(NCCc1ccc(S(N)(=O)=O)cc1)C(=O)NCCc1ccc(F)cc1 (stereo not drawn)	-1	5.1*	-1	-1	0
CCc1ccc(Nc2nnc(SCC(=O)Nc3cccc(S(=O)(=O)NC4=NCCCCC4)c3)s2)cc1	12*	0	1	-1	1
COc1cccc(/C=C2\SC(N)=NC2=O)c1OS(=O)(=O)c1ccccc1	1	1	-1	1.1*	1
O=C(Nc1ccccc1F)c1ccc2nc(N3C(=O)CCC3=O)sc2c1	3	7.1*	1	-1	2
Cc1ccc(/C=N/n2c(C)nnc2C)o1	1	4.3*	4	0	0
Cc1cc(C)cc(N(CCC#N)C(=O)COC(=O)C2CCN(c3ccc(C(F)(F)F)cn3)CC2)c1	-1	1	-1	-1	2
COc1ccc(COc2ccc3c(C)cc(=O)oc3c2)cc1	12*	4	0	-1	1
N#Cc1ccc(S(=O)(=O)N2CCCc3nc(-c4ccc(Br)cc4)ccc32)cc1	1	x	1	1.4*	-1
COc1cccc(NC(=O)COC(=O)c2c(F)cccc2F)c1	-2	1	-1	-1	-1
CCOC(=O)[C@@]12CCCC=C1N(CCc1ccc(Cl)cc1)C(=O)[C@H]2CC(=O)NCC1CCCCC1	1	x	-3	-2	0
COc1ccc(C(C(=O)N(C)C2CCCC2)N(Cc2ccc(F)cc2)C(=O)c2csc3ccc(Cl)cc23)cc1OC (stereo not drawn)	-1	x	-4	-2	-1
CC(=O)Nc1ccccc1C(=O)N1CCN(Cc2ccc3c(c2)OCO3)CC1	-2	0	-1	-1	0
Cc1ccc(C(=O)N[C@H](C(=O)OCC(=O)NC2CCS(=O)(=O)C2)C(C)C)cc1 (stereo partly drawn)	6	1	1	1.5*	0
COCCCn1cc(CN2CC(N3CCN(CCN(C)C)CC3)CS2(=O)=O)nn1 (stereo not drawn)	0	x	4	0	4
CCCCCCCCN1C(=O)[C@@H](CC(=O)NCc2ccc(OC)c(OC)c2)C[C@@]2(C(=O)OC)C1=C[C@H](COCc1ccccc1)O[C@@H]2C	3	x	0	-2	0
Cc1ccc(CSc2nnc(-c3n[nH]c4c3CCC4)n2N)cc1	5	x	-3	-1	2
Cc1cc(C(=O)NNc2ccccc2F)no1	-1	7.2*	-1	-1	0
CC(C)Cc1cc(C(=O)Nc2cccnc2)no1	10	1	3	1	4.4*
SMILES	hgDAF12 agonist	DAX1 inh-1	hcDAF12 agonist	ssDAF-12 act	DAX1 inh-2
CCCn1c(SCc2ccon2)nc2ccccc2c1=O	-3	0	-2	-1	0
COCCNC(=O)CN(C(=O)CCC(=O)Nc1ccccn1)c1ccc(OC)cc1	3	5.0*	-2	-1	0
NC(=O)c1cnc(Cc2c[nH]c3ccccc23)c(I)c1	-1	x	2	0.9*	-1
CC(=O)Nc1cccc(OCC(=O)Nc2ccccc2)c1	7	1	1	0	2
O=C(COc1ccc(S(=O)(=O)N2CCc3ccccc32)cc1Cl)NCc1ccccn1	2	-1	0	0.9*	0
COc1ccc(CCNC(=O)COC(=O)c2cc3ccccc3oc2=O)cc1OC	3	0	4	1.4*	-1
CCN=c1scc(-c2ccco2)n1/N=C/c1ccc(O)cc1	5	0	1	-1	2
COc1ccccc1CNC(=O)CN1NS(=O)(=O)c2ccccc2C1=O	0	0	1	-1	-1
O=C(NCC1c2ccccc2CCN1C(=O)CN1C(=O)c2ccccc2C1=O)C1CCCCC1 (stereo not drawn)	-1	-1	0	-1	0
CCOc1ccccc1N(C(=O)Nc1cccc(Cl)c1)C1=NC(C)CS1 (stereo not drawn)	1	4.5*	-3	-2	-1
CC(=O)c1cc(-c2ccc(-c3ccccc3)c(F)c2)c(=O)n2c1CCC2	-1	x	-3	-1	-1
O=C(NCC(O)c1ccccc1)c1ccccc1 (stereo not drawn)	7	4.3*	2	0	3
Cc1ccc2nc(-c3ccccc3)c(CN3CCOCC3)n2c1	11*	2	-1	-1	1
CCOC(=O)C1=C(N)n2c(s/c(=C/c3ccco3)c2=O)=C(C(=O)OC)C1c1ccco1 (stereo not drawn)	1	2	-1	-1	-2
O=c1c2cc3cc(Cl)ccc3nc2ncn1N1CCCCC1	6	x	3	0.9*	3
COc1ccc(-c2cc(C(=O)N3CCCCCC3)no2)cc1OC	10*	1	1	0	0
CN(CCOc1ccc(Cl)cc1)CC(O)c1ccccc1 (stereo not drawn)	1	4.3*	0	-1	0
O=C(NCC1CCCO1)c1ccc[nH]1 (stereo not drawn)	-1	1	0	-1	0
COC(=O)c1ccc(NC(=O)c2ccc(OC(C)=O)c(OC)c2)cc1	9	-1	3	-2	4.0*
CCOCCCNC(=O)Cn1cc2c(n1)CCCC2	-3	5.4*	0	-1	1
O=C1CCC(=O)N(O)CCCCCNC(=O)CCC(=O)N(O)CCCCNC(=O)CCC(=O)N(O)CCCCCN1	3	5.3*	-1	0	0
CCOC(=O)c1ccc2[nH]c3ccccc3c2c1	11*	8.0*	3	0	1
COc1ccc(S(=O)(=O)Nc2c(C)cc(C)cc2C)c2cccnc12	-1	1	-2	-2	1
